B2AR arrestin = beta2AR (human) beta-arrestin recruitment activity; P07550; beta-arrestin recruitment to beta2AR, cell-based reporter; Potency, µM (doses to about 46.1 µM), for inactives: top-dose activation, usual class: activators; actives 0.02% (n = 330,000); AID 492947; active means well fitted activation curve with a large enough effect;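 further: potency means the concentration at half of the fitted maximal effect; 0% = DMSO controls and full agonism = EC100 isoproterenol or metaproterenol; nearly all actives have a fitted effect of over 65% in size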
Target sequence (P07550 whole entry, looked up): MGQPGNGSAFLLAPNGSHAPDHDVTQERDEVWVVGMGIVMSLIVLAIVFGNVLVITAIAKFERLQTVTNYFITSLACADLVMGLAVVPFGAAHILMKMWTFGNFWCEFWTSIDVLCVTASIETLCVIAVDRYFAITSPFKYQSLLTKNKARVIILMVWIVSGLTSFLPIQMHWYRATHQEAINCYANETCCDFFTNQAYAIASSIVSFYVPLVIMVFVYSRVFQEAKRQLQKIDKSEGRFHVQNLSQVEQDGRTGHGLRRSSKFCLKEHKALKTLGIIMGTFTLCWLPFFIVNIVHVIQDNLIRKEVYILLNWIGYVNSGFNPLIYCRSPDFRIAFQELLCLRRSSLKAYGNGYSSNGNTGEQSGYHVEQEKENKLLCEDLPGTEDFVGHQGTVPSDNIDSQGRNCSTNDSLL
D2 ag-1 = agonists of human D2 dopamine receptor | actives 0.53% (n = 340,000) | AID 485358 | activation, % at 2 µM | P14416 | HEK293 T-REx D2 cells, calcium flux agonist mode;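 active means activation over 3 SD above normal in the single-dose calcium agonist read, cut at about 30% in these data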; further: 0% is about no effect
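Agonism scored from kinetic calcium signal (1 read/sec, 180 s) following compound pin transfer, after a 10 s baseline. Cells: HEK293 Trex line expressing inducible D2 receptor coupled to calcium, dye-loaded after overnight culture at 30 C.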
D2 PAM-1 = positively modulates the human D2 dopamine receptor allosterically. HEK293 T-REx D2, calcium flux, EC20 dopamine potentiation. potentiation, % at 10 µM. actives 0.34% (n = 340,000). AID 485347;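 active means potentiation over 3 SD above the plate norm, cut at about 30% in these data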; further: 0% is about no effect
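Using a no-wash calcium dye in inducible, force-coupled HEK293 Trex cells expressing D2, we tracked fluorescence each second for 180 s after compound, then for 180 s after EC20 dopamine to detect augmented signalling.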
D2 antag = antagonizes the human D2 dopamine receptor; P14416; HEK293 TREx D2 cells, calcium flux, dopamine EC80; inhibition, % at 10 µM; actives 2% (n = 340,000); AID 485344; in the data active means inhibition above about 30%; inactive means below that, where a call was filed; further: 0% is about no effect
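Overnight-induced (tetracycline, 30 C) HEK293 T-REx cells carrying force-coupled D2 receive a no-wash calcium dye, then compound, then EC80 dopamine at 180 s; signals are read kinetically throughout.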
D2 PAM-2 = potentiates the human D2 dopamine receptor allosterically | P14416 | DiscoveRx D2 beta-arrestin cells, luminescence, 90 min; 100% = 57 uM dopamine signal | potentiation, % (test concentration not listed) | actives 0.23% (n = 360,000); in the data active means potentiation above about 50%
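PathHunter D2 cells, attached overnight at 37 deg C, received compound in DMSO plus dopamine at EC20 (50 nM final) for 90 min at 37 deg C. Beta-arrestin recruitment was read as luminescence after 1 h with detection reagent at ambient temperature.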
D2 ag-2 = activates the human D2 dopamine receptor. AID 624465. DiscoveRx PathHunter D2 beta-arrestin, luminescence, 90 min; 100% = 57 uM dopamine signal. P14416. actives 0.084% (n = 360,000). activation, % (concentration not given with the values); in the data active means activation above about 40%
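Agonist mode: compounds alone added to overnight-plated D2 PathHunter cells for 90 min at 37 C, with 57 uM final dopamine (EC100) defining full response. Beta-arrestin recruitment detected by chemiluminescent reagent, read after 1 h at ambient temperature.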
* marks the source's active call; other numbers are inactive results; ? = inconclusive; / = not tested or not shown. Hits are enriched below; roughly 2.4% of the tested compounds scored in any of these assays.

SMILES	B2AR arrestin	D2 ag-1	D2 PAM-1	D2 antag	D2 PAM-2	D2 ag-2
CNC(=O)N1c2ccccc2CCc2ccccc21	0%	1	0	-6	-8	0
O=C1CN(C(=O)c2cc3ccccc3oc2=O)C(c2ccc(F)cc2)c2cc(Br)ccc2N1 (stereo not drawn)	0%	0	6	-20	-4	-30
CCN1CCN(c2nc(-c3ccccc3Cl)nc3ccccc23)CC1	0%	-1	-15	38*	-10	-8
CC(C)Oc1ccc(C2CC(=O)N(c3ccc(N(C)C)cc3)C2=O)cc1 (stereo not drawn)	0%	0	-6	34*	-2	-3
C=CCn1c(SCc2ccc(C(=O)OC)cc2)nnc1-c1sc(N)nc1C	0%	-1	15	-2	-10	3
COc1ccccc1CN1CCC(CNS(=O)(=O)c2cc(-c3onc(C)c3C)ccc2OC)CC1	0%	-1	10	33*	-30	-3
CC(NC(=O)c1ccc([N+](=O)[O-])cc1[N+](=O)[O-])c1ccc(-c2ccccc2)cc1 (stereo not drawn)	-3%	0	-6	-12	?	14
CO/N=C/C(=N\Nc1ccc(OC)cc1)C(=O)c1ccc(OC)cc1	0%	1	16	-3	1	-3
CCOc1ccccc1Nc1ncnc2c1cnn2-c1ccc(C)cc1	/	1	0	/	/	/
Nc1ccc(C(=O)N2CCN(S(=O)(=O)c3ccc(Br)cc3)CC2)cc1[N+](=O)[O-]	-2%	1	2	35*	16	1
S=C(Nc1ccccc1)NC1CCN(Cc2ccccc2)CC1	-1%	1	-27	92*	-39	-4
Cc1nc2sccn2c(=O)c1S(=O)(=O)N1CCN(c2ccccc2)CC1	0%	0	-2	5	1	-2
COc1ccccc1CN1C[C@@H]2C[C@@H](c3ccc(C)c(C)c3)N3CCC[C@@]23C1=O	2%	0	-2	35*	-6	-3
COc1cc(/C=N/NC(=O)c2cccc3ccccc23)cc(OC)c1OC	0%	-3	-11	30*	3	-2
O=C(NCCNC(=O)c1ccc(-c2ccc(Cl)c(Cl)c2)o1)c1cnccn1	0%	-1	102*	-18	6	8
O=C(CC1COc2ccccc2O1)NCCc1ccccc1 (stereo not drawn)	-1%	1	-1	-2	-2	-1
CCOc1ccc(NC(=O)Cn2c(=O)n(Cc3ccco3)c(=O)c3ccc(C(=O)NC4CCCC4)cc32)cc1	/	0	4	/	/	/
Cc1sc2nc(C3CC3)nc(SCC(=O)N3c4ccccc4CC3C)c2c1C (stereo not drawn)	-1%	1	8	-1	-4	0
COCCn1c(SCC(=O)c2c(N)n(C3CC3)c(=O)[nH]c2=O)nnc1-c1ccc(Cl)cc1	0%	0	-1	11	-4	40*
CNCCC=C1c2ccccc2C=Cc2ccccc21	/	/	/	/	-34	-8
CCOc1ccc(OCCCC(=O)NCCc2ccc(OC)cc2)cc1	-1%	-1	2	-5	-12	-3
COc1ccc(/C=C/c2onc(C)c2S(=O)(=O)N2CCC(C(=O)N3CCCCCC3)CC2)cc1	-1%	0	34*	-8	-20	-4
Cc1ccccc1S(=O)Cc1ccc(C(=O)NC2CCN(Cc3ccccc3)CC2)o1 (stereo not drawn)	-1%	1	-20	44*	-33	-4
N#CC1(c2nc3ccccc3[nH]2)CC1c1ccc2c(c1)OCO2 (stereo not drawn)	0%	0	-1	-8	-5	4
CCCc1cc(=O)[nH]c(SCC(=O)N2CCN(c3ccccc3)CC2)n1	/	0	-4	38*	-20	0
SMILES	B2AR arrestin	D2 ag-1	D2 PAM-1	D2 antag	D2 PAM-2	D2 ag-2
O=c1cc(N2CCOCC2)[nH]c(=O)n1-c1ccc(Cl)cc1	0%	0	-4	41*	-12	-3
COc1nc(-c2ccccc2)c2cc(Br)ccc2n1	/	/	/	/	-18	-3
COc1ccc(SCCC(=O)NCc2ccncc2)cc1	0%	0	-14	32*	1	1
Cc1cc(C)c(C(=O)c2ccc(C(=O)NC(C)(C)C)cc2)c(C)c1	-2%	0	0	40*	-2	-1
C=CCN(CC=C)C(=O)Cc1ccc(F)cc1	0%	0	-4	31*	-4	0
CC1CN(S(=O)(=O)c2ccc(-c3nc4ccccc4s3)cc2)CC(C)O1 (stereo not drawn)	0%	2	4	-3	-5	2
O=C(Nc1cc(S(=O)(=O)N2CCOCC2)ccc1Cl)C(=O)c1c(-c2ccccc2)cc2ccccn12	0%	1	-7	-4	-8	-2
Cc1cc(C(=O)Nc2ccc([N+](=O)[O-])cn2)cs1	0%	0	12	30*	-3	9
Cc1ccc(S(=O)(=O)N(C)c2ccc(C(=O)Nc3cccnc3)cc2)cc1	-1%	0	-5	35*	-28	-1
CN1CCN(CCCN2c3ccccc3Sc3ccc(S(=O)(=O)N(C)C)cc32)CC1	0%	1	-23	82*	-37	-6
Cc1ccc2c(c1)N(CCCC(=O)NCc1cccc(F)c1)C(=O)CO2	/	-1	/	/	/	/
COc1ccc(Cl)cc1C(=O)NCCS(=O)(=O)N1CCN(c2ccccc2OC)CC1	/	/	-11	/	/	/
CC(C)(C)N(NC(=O)c1ccccc1)C(=O)c1ccc(C(=O)N(NC(=O)c2ccccc2)C(C)(C)C)cc1	-1%	1	-5	33*	-26	3
CN1CCN(CCCNC(=O)c2cn(C)c3ccc(S(=O)(=O)N(C)C)cc3c2=O)CC1	0%	1	8	-12	-4	-1
O=C(NC(=S)NCCCN1CCOCC1)c1cccc2ccccc12	0%	/	5	/	-1	-11
COCCN1C(=O)/C(=C/c2ccc(N3CCCC3)cc2)SC1=S	0%	41*	5	9	-9	-5
c1ccc(-c2cnn3c(-c4ccccc4)c(-c4ccccc4)nc3n2)cc1	0%	137*	-12	39*	-9	-3
COc1ccc(C(=O)Oc2ccc(/C=N/NC(=O)Cc3ccc([N+](=O)[O-])cc3)cc2)cc1	-1%	1	-5	-2	-3	0
CCOC(=O)CN1C(=O)C(C)(C)Oc2ccc(C(=O)NC(C)(C)CC)cc21	0%	1	-16	-4	-9	-1
COC1CCCN(C(=O)c2ccc3oc(Cc4ccc(Cl)cc4)nc3c2)C1 (stereo not drawn)	0%	-1	-9	31*	7	-1
COc1ccccc1NC(=O)C1=C(C)Nc2nnnn2C1c1ccccn1 (stereo not drawn)	0%	-1	-2	3	-21	-3
COC(=O)Cn1c(CN2CCN(c3ccc(F)cc3)CC2)nc2c1c(=O)n(C)c(=O)n2C	0%	0	-30	30*	-7	-2
CC1CC(C)CN(S(=O)(=O)c2ccc(NC(=O)C3CSC4(C)CCC(=O)N34)cc2)C1 (stereo not drawn)	0%	0	30*	-11	-1	-3
